Compound activity: PubChem BioAssay, National Center for Advancing Translational Sciences (NCATS)
The list is not random: actives were taken first. Their share in the collection is about 19%.
IL-1B inflam inh – qHTS for Inhibitors of Inflammasome Signaling: IL-1-beta AlphaLISA Primary Screen. AID 743279, 2014. THP-1 LPS/ATP IL-1B secretion, AlphaLISA, 16 h; hits give low values. actives 4.7% (n = 360,000). activity change, % at 57.5 µM; in the data active = activity change below about -50%; inconclusive = mostly about -30% to -49%
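THP-1 cells pretreated 1 hr with compounds (up to 57.5 uM final), then stimulated with LPS (250 ng/mL final) plus ATP (1.25 mM final); secreted IL-1B measured by AlphaLISA after 16 hr, decreased signal indicating inhibition.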
ELG1 repair inh – qHTS screen for small molecules that inhibit ELG1-dependent DNA repair in human embryonic kidney (HEK293T) cells expressing luciferase-tagged ELG1. Potency, µM (doses to about 46.1 µM), for the others: top-dose activity change, negative = inhibition, most hits filed as inhibitors. actives 2.3% (n = 330,000). HEK293T ELG1-luciferase reporter, luminescence, 16 h; DNA damage induced by 5-fluorouridine; note: potency is the fitted concentration of half-maximal effect; nearly all actives have a fitted effect of over 55% in size
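Reporter activity after DNA damage by 5-fluorouridine is monitored. Compound-treated cells incubate 16 hr at 37 °C, then ONE-Glo is added for 30 min before luminescence reading.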
DT40 TDP1 no CPT – qHTS for Inhibitors of human tyrosyl-DNA phosphodiesterase 1 (TDP1): qHTS in cells in absence of CPT. DT40 Tdp1-/- hTDP1 cells, no CPT, ATP luminescence, 48 h. Potency, µM (titrated, usually from 46.2 µM), for inactives: at the highest dose activity change, negative = growth inhibition, actives largely listed as inhibitors. actives 15% (n = 420,000); note: potency is the fitted concentration of half-maximal effect; nearly all actives have a fitted effect of over 55% in size
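Growth of hTDP1-complemented DT40 Tdp1-knockout cells is measured by ATP luminescence after at least 48 hr compound exposure at 37 °C, with DMSO substituting for the 20 nM CPT used in the parallel screen.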
TDP1 cell CPT – qHTS for Inhibitors of human tyrosyl-DNA phosphodiesterase 1 (TDP1): qHTS in cells in presence of CPT | chicken DT40 Tdp1-/-;hTDP1 cells + 20 nM CPT, ATP luminescence, 48 h | Potency, µM (doses to about 46.2 µM), for inactives: top-dose activity change, negative = growth inhibition, usual class: inhibitors | actives 12% (n = 420,000) | AID 686979, 2013; note: potency is the fitted concentration of half-maximal effect; nearly all actives have a fitted effect of over 55% in size
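Cell growth measured by CellTiter-Glo luminescence after a minimum 48 h, 37 C compound exposure with 20 nM CPT in Tdp1-knockout DT40 cells stably expressing hTDP1, seeded 400/well; qHTS titration format.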
HT1080-NT tox – qHTS for induction of synthetic lethality in tumor cells producing 2HG: qHTS for the HT-1080-NT fibrosarcoma cell line | HT-1080-NT fibrosarcoma viability, CellTiter-Glo ATP luminescence, 48 h | Potency, µM (top dose mostly 46.1 µM), for the others: top-dose activity, negative = less viability, hits mostly cytotoxic | actives 1.6% (n = 360,000);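 note: NT is the 2HG producing partner of a matched IDH1 knockdown line; potency is the fitted concentration of half-maximal effect; 0% = DMSO-treated cells and -100% = media-only wells without cells; nearly all actives have a fitted effect of over 55% in size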
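750 cells/well, RPMI + 5% FBS; 2 h settle, compound pin-transfer, 48 h at 37 degrees C. CellTiter-Glo 10 min RT, luminescence. Normalized to DMSO and media-only wells.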
HT1080 IDH1KD tx – qHTS for induction of synthetic lethality in tumor cells producing 2HG: qHTS for the HT-1080-IDH1KD cell line; actives 2% (n = 360,000); HT-1080 IDH1 knockdown viability, ATP luminescence, 48 h; Potency, µM (highest dose often 46.1 µM), for inactives: at the highest dose activity, negative = toxicity, hits mostly cytotoxic;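 note: potency is the fitted concentration of half-maximal effect; 0% = DMSO wells and -100% = cell-free medium wells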
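Knockdown cells (IDH1KD HT-1080) received compounds 2 h after plating at 750 cells/well and were kept 48 h at 37 °C in 5% FBS RPMI. A CellTiter-Glo luminescence read gave % activity for curve fitting.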
An asterisk follows results filed as active; u = inconclusive; x = not tested or not shown. Unless noted, calls come from the whole dose curve; as a rule, active = well fitted curve in the direction sought with a large enough effect; inconclusive = small, poorly fitted or top-dose-only effect, or another doubt; inactive = no such curve, though single readings can be large; an effect the other way counts as inactive or inconclusive. Unless noted, % is set by controls: 0 for no effect and ±100 for the full control effect.

SMILES	IL-1B inflam inh	ELG1 repair inh	DT40 TDP1 no CPT	TDP1 cell CPT	HT1080-NT tox	HT1080 IDH1KD tx
CCN(CC)S(=O)(=O)c1ccc(OCC(=O)NC(=O)c2ccccc2OC)c([N+](=O)[O-])c1	-2.3	-22.4%	-19.3%	-14.6%	-3.6%	-0.4%
O=C(CCC1N=C2c3ccccc3N=C(SCc3cccc(F)c3)N2C1=O)NCc1ccc(F)cc1 (stereo not drawn)	x	x	18.4µM*	u	x	x
O=Cc1c[nH]c2ccc(NC(=O)OCc3ccccc3)cc12	u	x	u	u	-5.2%	-38.3%
COC(=O)c1ccccc1NC(=S)N(Cc1ccc2c(c1)OCO2)Cc1cc2cccc(C)c2[nH]c1=O	28.1	11.6µM*	u	-25.4%	3.8%	13.1%
C[n+]1ccc(/C=N/Nc2nc(Cl)c(C#N)c(Cl)c2Cl)cc1	-58.7*	u	u	u	u	-10.3%
COc1cc(NC(=O)Cn2ccn(Cc3ccccc3OC)c(=O)c2=O)cc(OC)c1	x	x	-8.0%	-0.1%	x	x
CN(C)c1ccc(C(=O)NCC(c2cccs2)N2CCOCC2)cc1 (stereo not drawn)	-25.9	-0.6%	-19.2%	-5.3%	4.8%	2.6%
CC(=O)c1ccccc1NC(=O)c1ccc2c(c1)NC(=O)C(C)S2 (stereo not drawn)	-6.1	u	u	20.6µM*	-29.5%	-8.2%
N[C@@H](CSS(=O)(=O)O)C(=O)O	x	x	1.3%	7.2%	x	x
COC(=O)c1c(NC(=O)COC(=O)CNC(=O)c2ccco2)sc(C)c1C	26.5	5.4%	5.4%	8.8%	13.7%	8.9%
COC(=O)c1ccc(NC(=O)c2nc(-c3ccc(Cl)cc3)n3c2CCCCC3)cc1	x	x	0.82µM*	0.731µM*	x	x
Cc1cccc(N2CCN(C(=O)c3ccc(S(=O)(=O)N(C)c4ccccc4)cc3)CC2)c1C	-17.6	u	4.61µM*	5.8µM*	u	7.31µM*
COCOCCn1cc(CN2CCS(=O)(=O)N(Cc3ccc(-c4ccc(Cl)cc4)cc3)C(CC(C)C)C2=O)nn1 (stereo not drawn)	4.9	x	23.1µM*	u	u	u
Cc1ccc(N(C(=O)Cn2nnc(-c3ccc(C)o3)n2)C(C(=O)NC2CCCC2)c2ccco2)cc1 (stereo not drawn)	6.1	-6.1%	12.6µM*	u	u	u
Cc1ccc(NC(=O)COC(=O)C2CC(=O)N(Cc3ccccc3)C2)cc1F (stereo not drawn)	5.2	14.1%	-28.1%	12.4%	-4.3%	-8.0%
CC(=O)Nc1ccc(-c2ccnc3c2CC(C)(C(=O)Nc2cccc(C(C)=O)c2)O3)cc1 (stereo not drawn)	u	x	16.4µM*	u	3.9%	-3.5%
O=C(Cc1csc(Nc2nc(=S)[nH]c3ccccc23)n1)NCc1cccc(Cl)c1	18.9	1.2%	18.4µM*	u	-13.2%	u
CCOC(=O)C1CCN(C(c2ccccn2)c2c(C)[nH]c3ccccc23)CC1 (stereo not drawn)	-109.9*	-2.0%	16.4µM*	16.4µM*	u	u
COc1cccc(CCNC(=O)c2cc(COc3ccc(C)c(C)c3)on2)c1OC	-23.1	x	14.6µM*	u	2.3%	-1.3%
O=C(NCC1CCCO1)c1cc2c([nH]c3ccccc32)c(-c2cccc(Br)c2)n1 (stereo not drawn)	u	u	2.91µM*	2.59µM*	-14.0%	-13.2%
NC(=O)C1CCN(C(=O)c2ccc(-c3ccccc3Cl)o2)CC1	0.0	u	-8.3%	4.2%	0.3%	-1.4%
CC1(C(=O)Nc2ccc3c(c2)OCCO3)CCC(=O)N1CCOc1ccccc1 (stereo not drawn)	-11.6	x	4.7%	-12.8%	18.0%	22.4%
CSc1ncc(CN2CCCC(C(=O)c3ccc(C(C)(C)C)cc3)C2)cn1 (stereo not drawn)	20.9	22.2%	23.1µM*	16.4µM*	-15.2%	-12.1%
CSCC(C)N1CCC(CCC(=O)NC2CC2)CC1 (stereo not drawn)	-4.5	3.4%	-4.8%	0.4%	10.9%	9.1%
COc1ccccc1N1CCN(C(=O)c2ccc3[nH]c(C)c(C)c3c2)CC1	38.4	u	1.03µM*	1.3µM*	1.46µM*	1.3µM*
SMILES	IL-1B inflam inh	ELG1 repair inh	DT40 TDP1 no CPT	TDP1 cell CPT	HT1080-NT tox	HT1080 IDH1KD tx
COc1ccc(C2CC(c3ccccc3Cl)=NN2c2ccc(S(N)(=O)=O)cc2)cc1 (stereo not drawn)	u	-5.2%	u	u	18.4µM*	u
Nc1ncnc2c1ncn2[C@@H]1O[C@H](C(=O)N[C@H](CO)Cc2ccc(O)cc2)[C@@H](O)[C@H]1O	20.3	x	11.8%	2.8%	19.9%	17.5%
O=C(/C=C/c1ccc([N+](=O)[O-])cc1)Nc1cccnc1	-6.8	u	u	-27.4%	2.3%	-0.3%
COCCNC(=O)CSc1nc2cc3c(cc2c(=O)n1Cc1ccc(C(=O)NCCc2ccc(OC)c(OC)c2)cc1)OCO3	x	x	20.6µM*	8.2µM*	x	x
Cc1cccc(S(=O)(=O)NC(=O)C2(C)CCN2C(=O)c2c(C)noc2C)c1 (stereo not drawn)	0.7	x	-4.2%	17.8%	0.9%	10.6%
O=C1CCCN1c1ccc(CNS(=O)(=O)c2ccc(F)cc2)cc1	-1.1	19.4%	-24.6%	-19.0%	21.4%	20.5%
CCOc1ccc(NC(=O)CN(C)C(=O)CCNC(=O)c2ccc(Br)cc2)cc1OCC	-8.3	14.8%	-19.4%	-8.8%	1.2%	0.4%
CC(C)c1c(C(=O)N/N=C/c2cccc(OCc3ccc(F)cc3)c2)nnn1-c1nonc1N	-83.2*	u	16.4µM*	u	13.9%	-3.2%
O=S(=O)(Nc1nnc(-c2ccccc2)s1)c1ccc(Cl)cc1	9.4	x	16.4µM*	u	-27.3%	-21.8%
COc1ccc2nc(NC(=O)CSC3=NCCS3)sc2c1	-58.0*	14.5%	u	u	-25.3%	u
CCc1ccc(NC(=O)Cn2cnc3sc(C)c(S(=O)(=O)N4CCN(c5ccccc5OC)CC4)c3c2=O)cc1	x	x	16.4µM*	u	x	x
COc1ccccc1N1CCN(C(=O)c2ccc3[nH]c4c(c3c2)CC(C)CC4)CC1 (stereo not drawn)	-93.6*	u	u	16.4µM*	u	u
